This is part of a sample that, as a whole, favours compounds with a hit. Of some 79,000 tested, about 15% had one in any assay. Unmarked numbers belong to inactive results. Active and inactive are the calls of the source. No stated cut-off is given here; in the data, active means growth inhibition above about 70%; inactive means the rest.

Assay [1] can be described thus: NCI Yeast Anticancer Drug Screen. Data for the rad50 strain (AID 155).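 Further: 0% = growth of vehicle-only cultures of the same strain.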 The following applies: S. cerevisiae rad50 strain growth inhibition; at 50.0 µM; hits give high values. Summed up:
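DNA repair mutant yeast, compound exposure, growth read-out; inhibition is taken relative to vehicle.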

The nature of assay [2]: NCI Yeast Anticancer Drug Screen. Data for the mec2-1 strain (AID 157). The conditions noted are these: S. cerevisiae mec2-1 strain, at 50.0 µM, hits give high values. Summed up:
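Using mec2-1 yeast: add compound, measure growth, express inhibition versus vehicle-treated cultures.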

Assay [3] can be described thus: NCI Yeast Anticancer Drug Screen. Data for the sgs1 mgt1 strain (AID 161).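 Further: 0% = growth of cultures given vehicle only.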 The conditions noted are these: S. cerevisiae sgs1 mgt1 strain, at 50.0 µM, hits give high values. Summed up:
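Yeast cells carrying a defined DNA-repair defect were exposed to test compounds. Growth inhibition was measured relative to vehicle-treated controls.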

The nature of assay [4]: NCI Yeast Anticancer Drug Screen. Data for the cln2 rad14 strain (AID 165).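 Further: 0% = growth equal to vehicle treated cultures.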 The following applies: S. cerevisiae cln2 rad14 strain, at 50.0 µM, hits give high values. Summed up:
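Yeast strain cln2 rad14, bearing defects in cell cycle control and DNA repair, serves as the test system; values reflect growth inhibition compared with vehicle.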

Assay [5] is described as follows: NCI Yeast Anticancer Drug Screen. Data for the bub3 strain (AID 167). The conditions noted are these: S. cerevisiae bub3 mutant strain, at 50.0 µM, hits give high values. Summed up: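 In this screen, a yeast mutant lacking normal mitotic checkpoint function is challenged with compound. Relative growth versus vehicle gives the inhibition value.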
Assay [6] in a line: NCI Yeast Anticancer Drug Screen. Data for the mlh1 rad18 strain (AID 175). The following applies: S. cerevisiae mlh1 rad18 strain growth inhibition; at 50.0 µM; hits give high values. Summed up:
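Steps: expose repair-defective yeast to compound; measure growth; express inhibition against vehicle-treated controls.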

Take `COc1cc(C=C2C(=O)NC(=S)NC2=O)cc(OC)c1OC`: the growth inhibition is 5.05% in assay [1]; -15.9% in assay [2]; 3.35% in assay [3]; 18.6% in assay [4]; -1.35% in assay [5]; -0.95% in assay [6].
`C[As+](c1ccccc1)(c1ccccc1)c1cccc2ccccc12`: the growth inhibition was 10.2% in assay [1]; 38.9% in assay [2]; 21.2% in assay [3]; -10.1% in assay [4]; 26.1% in assay [5]; 34.3% in assay [6].
On to `[CH3][Sn]([CH3])([Br])[CH2]CCBr`, for which the growth inhibition in assay [1] is 84.2% (active); in assay [2], 88.1% (active); in assay [3], 89.2% (active); in assay [4] it was 48.5%; in assay [5], 95% (active); in assay [6], 96.5% (active).
Take `CCCCCC(=O)C[n+]1ccccc1` (tested in a mixture with another compound): the growth inhibition was -11.7% in assay [1]; -1.4% in assay [2]; -20% in assay [3]; -36% in assay [4]; 24.4% in assay [5]; -9.15% in assay [6].
Regarding `c1ccc2c(c1)SCCC2NC1=NCCO1` (stereo unspecified), the growth inhibition was -15.2% in assay [1]; -13.6% in assay [2]; -9% in assay [3]; 9.45% in assay [4]; 8.7% in assay [5]; -36.3% in assay [6].
With `O=C(COc1ccc(Cl)c(Cl)c1)Nc1ccccc1S(=O)(=O)F`, the growth inhibition in assay [1] is 27.6%; in assay [2], -5.35%; in assay [3] it was -3.8%; in assay [4] it was 21.6%; in assay [5] it was 5.15%; in assay [6], 21.4%.
Turning to `Nc1ccc2c(c1)Cc1cc(N)ccc1-2`, the growth inhibition was 60.2% in assay [1]; 15.3% in assay [2]; 57% in assay [3]; -3.75% in assay [4]; 37% in assay [5]; 12.1% in assay [6].
On to `Cc1ccc(N=C2OP(=O)(Nc3ccc(C)cc3)Oc3ccccc32)cc1` (stereo unspecified), for which the growth inhibition in assay [1] was -11.3%; in assay [2], -44.8%; in assay [3] it was -23.6%; in assay [4], 0.3%; in assay [5], -6%; in assay [6], -19.9%.
On to `CCOP(=O)(OCC)/C(C#N)=C/c1ccc(C)o1`, for which the growth inhibition in assay [1] is -34.2%; in assay [2], -13.3%; in assay [3] it was -49.6%; in assay [4], -7%; in assay [5], -19.8%; in assay [6], -41.6%.
As for `CCCCOCN(CCc1ccccc1)COCCCC`, the growth inhibition is 15.7% in assay [1]; 5.8% in assay [2]; 24.2% in assay [3]; 19.2% in assay [4]; 10.2% in assay [5]; 25.6% in assay [6].
On to `CNc1cccc2ccccc12`, for which the growth inhibition in assay [1] was -3.3%; in assay [2], -14.1%; in assay [3], -54.5%; in assay [4] it was -36.5%; in assay [5] it was -28.6%; in assay [6], -0.35%.
As to `C[N+]1(C)C2CC(O)CC1C1OC12` (stereo unspecified), the growth inhibition in assay [1] was -4.35%; in assay [2], 5.15%; in assay [3], 1.45%; in assay [4], 2.85%; in assay [5] it was -3.75%; in assay [6], 4.45%.
Consider `CCN1CCOC(O)(c2cc(Cl)cc(Cl)c2Cl)C1` (stereo unspecified), for which the growth inhibition is 17.4% in assay [1]; -11.2% in assay [2]; 8.9% in assay [3]; -24.7% in assay [4]; 26.1% in assay [5]; 14.8% in assay [6].
Regarding `CC(C)(O)OC1COC(C2CS2)C1O` (stereo unspecified), the growth inhibition in assay [1] is 18.1%; in assay [2], 15.6%; in assay [3], 3.95%; in assay [4] it was 34.8%; in assay [5] it was 29.6%; in assay [6] it was -22.4%.
In the case of `COc1cc(-c2ccc(N)c(OC)c2)ccc1N`, the growth inhibition is 26.7% in assay [1]; 7.9% in assay [2]; 20.2% in assay [3]; 5.8% in assay [4]; -2.45% in assay [5]; 30.1% in assay [6].
Regarding `NC(=O)Nc1ccc([As]=O)cc1` (stereo unspecified), the growth inhibition was 8% in assay [1]; -5.7% in assay [2]; -1.3% in assay [3]; 11.5% in assay [4]; -15.2% in assay [5]; 2.65% in assay [6].
For `O/N=C(/C(=N/O)c1ccccc1)c1ccccc1.O/N=C(/C(=N/O)c1ccccc1)c1ccccc1.[Ni]`, the growth inhibition in assay [1] is -10.2%; in assay [2], -6.5%; in assay [3], 5.05%; in assay [4], -21.8%; in assay [5] it was 2.15%; in assay [6] it was -14.8%.
With `CN(C)CCNC(=O)c1ccc(N(CCCl)CCCl)c([N+](=O)[O-])c1[N+](=O)[O-]`, the growth inhibition was 36.4% in assay [1]; 20.4% in assay [2]; 30.8% in assay [3]; 17.6% in assay [4]; 9.65% in assay [5]; 34% in assay [6].
As to `Cn1c(O)c(C=N)c(=O)[nH]c1=O`, the growth inhibition is -4% in assay [1]; 3.35% in assay [2]; -1.65% in assay [3]; -15.7% in assay [4]; -8% in assay [5]; -8.3% in assay [6].
For the molecule `CC1=CC2=C(C)C3(CC3)[C@@](C)(O)C(=O)C2=C1`, the growth inhibition in assay [1] is 45.5%; in assay [2], 14.3%; in assay [3], 55.8%; in assay [4], 23.9%; in assay [5] it was 26.9%; in assay [6], -15.2%.
Take `Cc1ccc(S(=O)(=O)OCCN2CC2)cc1`: the growth inhibition in assay [1] was -12%; in assay [2] it was -12.2%; in assay [3], -13.6%; in assay [4] it was -23.2%; in assay [5], -17.4%; in assay [6], -12.7%.

The record behind these values is PubChem BioAssay (NCI).
